# Screening results deposited in PubChem by Sanford-Burnham Center for Chemical Genomics.
# This is a sample that favours compounds with a hit; in the whole collection about 4% have one here.
# TWEAK-Fn14 inh = inhibitors of TWEAK-Fn14 interaction signaling. TWEAK-stimulated Fn14 reporter cells, luciferase luminescence, 8 h. inhibition, % at 10 µM. hit rate 2% among 360,000. AID 1159606; in the data active = inhibition above about 50%
# HIF-2a inh = HIF-2a inhibition | 786-0 RCC cells HIF-2a reporter, luciferase luminescence, overnight | hit rate 0.72% among 360,000 | AID 624352 | inhibition, % at 18.8 µM;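 active = inhibition of the luminescence signal of 40% or more relative to plate controls, in a single-dose primary screen at 18.75 µM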
# CF NFkB inh = inhibitors of cystic fibrosis induced NF-kB. AID 588850. hit rate 0.86% among 360,000. inhibition, % at 5 µM. KKLEB NF-kB-GFP reporter, PAF-induced, GFP fluorescence overnight;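 active = at least 50% inhibition at 5 µM, scaled per plate between neutral and stimulator controls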;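 also: PAF is a Pseudomonas aeruginosa culture filtrate used as stimulus; plate controls were PAF-stimulated DMSO wells for no effect and unstimulated DMSO wells for full effect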
# TROY signal inh = TROY signaling inhibition. inhibition, % at 10 µM. hit rate 0.98% among 360,000. AID 1347056. Q293 LMP1-TROYcd NF-kB luciferase reporter, 4 h;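 active = compounds whose plate-normalised and pattern-corrected inhibition of the luciferase reporter signal at the single screening dose is 50% or more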
# Peg3 promoter = inhibitors of Peg3 promoter. HeLa PEG-Prom luciferase reporter, luminescence, overnight. inhibition, % at 20 µM. hit rate 1.7% among 360,000;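 active = inhibition of at least 50% at 20 µM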
# KKLEB cytotox = CF airway cell cytotoxicity counter-screen; activity change (cytotoxicity), % at 5 µM; KKLEB CF airway cells viability, ATPlite luminescence, overnight; hits give low values; cells stimulated with P. aeruginosa culture filtrate; hit rate 0.36% among 360,000;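 active = corrected activity change at or below -50% at 5 µM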
# CF NFkB inh conf = confirmation of cystic fibrosis induced NF-kB inhibitors. shares compounds with CF NFkB inh. KKLEB CF airway cells, PAF-induced NF-kB-GFP fluorescence, overnight. inhibition, % at 5 µM. hit rate 64% among 1,300; in the data active = inhibition above about 40%;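 also: stimulus PAF is a Pseudomonas aeruginosa filtrate and not platelet activating factor; plate controls were DMSO wells with stimulus for no effect and unstimulated DMSO wells for full effect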
# Active calls of the source: *; . = no result given.
SMILES,TWEAK-Fn14 inh,HIF-2a inh,CF NFkB inh,TROY signal inh,Peg3 promoter,KKLEB cytotox,CF NFkB inh conf
ON=C1c2ccccc2-c2cc(Br)ccc21,71*,-53,78*,44,-39,-6,73*
CC(=O)N1CCc2c(sc(NC(=O)c3ccc([N+](=O)[O-])o3)c2C(N)=O)C1,11,-65,96*,-2,97*,-30,31
Cc1ccc(S(=O)(=O)N2C[C@@H]3[C@H]4CC[C@H](C4)[C@@H]3[C@@H](C)[C@@H]2c2cn(Cc3ccccc3)c3ccc(F)cc23)cc1,0,18,13,-6,30,-16,.
O=C(c1ccc(C(F)(F)F)cc1)N1CCC(=O)N([C@H](COCc2ccc(C(F)(F)F)cc2)Cc2ccccc2)CC1,24,9,.,-2,.,.,.
COc1ccc(C(=O)NCC(=O)OCC(=O)NCCC2=CCCCC2)cc1,-2,15,-5,-9,5,10,.
O=c1c2cc(F)ccc2sn1-c1ccccc1Cl,-5,-1,51*,-3,24,-10,31
CCOC(=O)c1c(C)[nH]c(C(=O)N/N=C\c2ccccc2O)c1C,12,-301,10,-34,-71,-12,.
COc1cc(OC)cc(C(=O)N2CCC3(CC2)NCCc2[nH]cnc23)c1,1,6,8,4,-4,-3,.
OCC1CCCN(c2ncnc3scc(-c4ccccc4)c23)C1 (stereo not drawn),32,21,50*,13,22,-28,40*
Cc1c(CN2CCc3c([nH]c4ccccc34)C2CC(C)C)cnn1C (stereo not drawn),3,21,-13,15,2,9,.
Cc1ccc(C(C(=O)NCc2ccccc2)N(Cc2cccs2)C(=O)c2ccc3c(c2)OCCO3)cc1 (stereo not drawn),54*,12,91*,15,63*,-16,105*
O=[N+]([O-])c1ccc2ncnc(Nc3ccc4c(c3)OCCO4)c2c1,33,14,65*,29,-4,-17,38
COc1ccc(CN(CCN(C)C)c2ccccn2)cc1,-1,-2,21,-13,-10,-6,.
O=[N+]([O-])c1cc([N+](=O)[O-])c2oc(-c3ccccc3)c(Br)c2c1O,36,-16,50*,69*,21,-22,87*
CC(C)(C)c1ccc(C(=O)Nc2ccc(O)c3c(=O)cc(-c4cccc(Cl)c4)oc23)cc1,-21,-22,26,7,3,-20,.
Cc1ccc2c(c1)C(=O)C(=O)N2Cc1ccc(Cl)cc1,-10,-5,54*,-7,-24,-12,33
Cc1ccc(NC(=S)NC(=O)c2ccccc2)cc1NC(=S)NC(=O)c1ccccc1,21,-206,64*,-14,-52,-27,27
Cc1ccc(NC(=S)N(CCCN2CCCC2)Cc2cccn2Cc2ccc(Cl)cc2)cc1C,5,-27,51*,0,102*,-43,28
CCOc1ccc(N(CC(=O)NC2CCCCC2)C(=O)CCC(=O)Nc2cc(C)ccn2)cc1,17,18,9,-9,4,-2,.
CC(C)CNC(=O)C(=O)NCc1ccccn1,-5,0,5,-11,-2,7,.
COc1cccc(C(=O)CC(=O)C(=O)Nc2cc(OC)ccc2OC)c1,21,10,11,-19,8,3,.
COc1ccc(Cc2c(-c3ccco3)nc3ccc(Br)cn23)c(C)c1,57*,-21,53*,-7,5,-26,-13
C=C1CCC[C@]2(C)C[C@H]3OC(=O)C(CNC(C)(CO)CO)[C@H]3CC12 (stereo partly drawn),46,19,75*,-3,-38,-18,27
Cc1ccccc1C(=O)N1CCN(c2ccc(NC(=O)CSc3ccc(Cl)cc3)cc2)CC1,19,15,61*,46,14,-10,71*
CCN(C(=O)COC(=O)c1ccc([N+](=O)[O-])o1)c1cccc2ccccc12,9,11,66*,-5,35,-16,18
SMILES,TWEAK-Fn14 inh,HIF-2a inh,CF NFkB inh,TROY signal inh,Peg3 promoter,KKLEB cytotox,CF NFkB inh conf
CC(C)c1nc2cc3ccccc3cc2[nH]1,-2,-105,-3,-38,-41,5,.
COc1cccc(C(=O)N2C(C(C)C)COc3cc(Br)ccc3S2(=O)=O)c1 (stereo not drawn),36,-34,50*,32,41,27,55*
Cc1cc(C(=O)NNC(=O)CN2C(=O)NC3(CCCCC3)C2=O)c(C)o1,4,-6,4,4,1,2,.
CCOc1ccccc1C(=O)N/N=C/c1coc2ccc(C)cc2c1=O,18,23,71*,28,7,-31,13
CCOC(=O)C1=C(CN2CCOCC2)NC(=O)NC1c1cccc([N+](=O)[O-])c1 (stereo not drawn),14,12,-8,-6,23,7,.
CN(C(=O)COC(=O)c1nc(Cl)c(Cl)c(Cl)c1Cl)C1CCS(=O)(=O)C1 (stereo not drawn),94*,40,79*,57*,107*,-46,-16
O=C(Nc1cccc(Cl)c1)Nc1cc(S(=O)(=O)N2CCCCC2)ccc1Cl,84*,-22,50*,56*,66*,-46,75*
CCOc1cc(N2CCOCC2)c(OCC)cc1NC(=O)COc1ncnc2ccccc12,12,22,0,6,14,3,.
CC(C)C12CCC(C(=O)O)C(C1)C(=O)O2 (stereo not drawn),-6,3,-8,8,23,-1,.
CCC/C=C/c1ccc(CN2C(C(C)C)C(=O)N(Cc3cn(Cc4ccco4)nn3)CCS2(=O)=O)cc1 (stereo not drawn),13,-35,52*,-6,21,8,45*
Cc1nc2ccc(S(=O)(=O)NCC(=O)NCc3ccc(Cl)cc3)cc2s1,15,11,-19,-5,11,3,.
Cc1nc([N+](=O)[O-])c(Sc2nc3ccc([N+](=O)[O-])cc3[nH]2)n1Cc1ccccc1,80*,19,70*,34,0,-50,55*
C/C(Cl)=C\Cn1c(N2CCCC2)nc2c1c(=O)[nH]c(=O)n2C,-3,7,27,12,-2,-8,.
O=C(c1cccc(NS(=O)(=O)c2ccc(F)c(F)c2)c1)N1CCN(C(c2ccccc2)c2ccccc2)CC1,57*,18,50*,11,22,2,-4
C[C@H](CO)N1C[C@H](C)[C@@H](CN(C)C(=O)Nc2ccc(C(F)(F)F)cc2)Oc2c(NC(=O)Nc3ccc4c(c3)OCO4)cccc2C1=O,-32,-1,-53,-29,-8,20,.
CCOC(=O)Cc1csc(Nc2ccc(Cl)cc2)n1,-19,13,-3,-71,-55,12,.
